# Measured values: PubChem BioAssay
# Active and inactive are the calls of the source.
# Columns and labels:
# Albumin (Bos taurus) = Albumin (Bos taurus) (UniProt P02769); test: bovine serum albumin binders on microarray, profiling panel, artefact control for SMM control protein annotation, biochemical, small-molecule microarray, Alexa647 label, 635/667 nm fluorescence (AID 1118); details: BSA-A647 binding, fluorescence 635 nm, higher = more signal;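 also: score merges 667 nm emission intensity and signal-to-noise per printed compound spot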
# [1] = small-molecule microarray binders of probe aXIP, primary screen, biochemical, NeuroSMM set, 635/667 nm fluorescence (AID 1119); details: higher = more signal, called active from +8 up or from −8 down;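 also: probe is the protein aXip251-270 applied at 1 µg/mL to compound-printed slides; binding of probe to printed compounds measured as 667 nm fluorescence plus signal to noise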
# [2] = small-molecule binders of probe aNOTCH3, primary screen, biochemical, small-molecule microarray, 635/667 nm fluorescence (AID 1120); details: higher = more signal;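 also: probe is a biotin-tagged antibody raised against NOTCH3 rather than NOTCH3 protein; score merges spot fluorescence near 667 nm with spot signal to noise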
# [3] = small-molecule binders of probe aNOTCH2, primary screen, biochemical, small-molecule microarray, 635/667 nm fluorescence (AID 1121); details: higher = more signal;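 also: score merges feature fluorescence read at 667 nm with its signal to noise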
# [4] = target: Carbonic anhydrase 2 (Homo sapiens) (UniProt P00918); test: CAII small-molecule binders, profiling panel, biochemical, small-molecule microarray, Alexa647-labelled CAII (AID 1122); details: CAII-A647 binding fluorescence, higher = more signal
# [5] = COS7 lysate on small-molecule microarray, probe aHis, 635 nm (AID 1123); details: COS7 cell lysate, fluorescence, higher = more signal;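 also: z-score combines 667nm fluorescence intensity with signal-to-noise per printed compound spot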
# [6] = compound binding in COS7 lysate, probe aLAP1, primary screen, cell lysate, small-molecule microarray (AID 1124); details: probe aLAP1, fluorescence, higher = more signal;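 also: lysate comes from COS7 cells expressing LAP1 and is applied at 0.3 µg/mL; score merges spot fluorescence near 667 nm with signal-to-noise over triplicate slides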
# Sam68 (KHDRBS1) = test: Sam68 small-molecule binders, primary screen, biochemical, small-molecule microarray, 635 nm fluorescence (AID 1125); details: small-molecule microarray binding, higher = more signal;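 also: score merges 667 nm channel intensity with signal to noise over triplicate slides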
# [7] = tested on: Chordin-like protein 2 (CHRDL2); test: CHRDL2 small-molecule binders, primary screen, biochemical, small-molecule microarray, 635 nm fluorescence (AID 1126); details: small-molecule microarray binding, fluorescence 635 nm; higher = more signal;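 also: printed compound slides probed with Chrdl2 protein at 4 µg/mL for 1 h at 4 C; score merges 667 nm emission intensity with signal to noise over three replicate slides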
# [8] = target: Concanavalin-A (Canavalia ensiformis) (UniProt P02866); test: ConA small-molecule binders, primary screen, artefact control for SMM control protein annotation, biochemical, small-molecule microarray, Alexa647 label, 635 nm (AID 1127); details: ConA-A647 binding fluorescence, higher = more signal;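 also: z combines 667 nm emission intensity with signal-to-noise across three replicate slides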
# Chain of Concanavalin-A (Canavalia ensiformis) (P02866 whole entry, looked up): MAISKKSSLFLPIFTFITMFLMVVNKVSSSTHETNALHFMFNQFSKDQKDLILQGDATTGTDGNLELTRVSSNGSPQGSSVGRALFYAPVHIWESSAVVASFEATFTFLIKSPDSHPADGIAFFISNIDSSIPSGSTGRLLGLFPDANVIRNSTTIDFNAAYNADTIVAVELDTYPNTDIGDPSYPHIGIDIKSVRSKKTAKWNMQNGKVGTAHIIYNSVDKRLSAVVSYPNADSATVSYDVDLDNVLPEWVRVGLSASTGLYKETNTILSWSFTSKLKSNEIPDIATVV
# Chain of Albumin (Bos taurus) (P02769 whole entry, looked up): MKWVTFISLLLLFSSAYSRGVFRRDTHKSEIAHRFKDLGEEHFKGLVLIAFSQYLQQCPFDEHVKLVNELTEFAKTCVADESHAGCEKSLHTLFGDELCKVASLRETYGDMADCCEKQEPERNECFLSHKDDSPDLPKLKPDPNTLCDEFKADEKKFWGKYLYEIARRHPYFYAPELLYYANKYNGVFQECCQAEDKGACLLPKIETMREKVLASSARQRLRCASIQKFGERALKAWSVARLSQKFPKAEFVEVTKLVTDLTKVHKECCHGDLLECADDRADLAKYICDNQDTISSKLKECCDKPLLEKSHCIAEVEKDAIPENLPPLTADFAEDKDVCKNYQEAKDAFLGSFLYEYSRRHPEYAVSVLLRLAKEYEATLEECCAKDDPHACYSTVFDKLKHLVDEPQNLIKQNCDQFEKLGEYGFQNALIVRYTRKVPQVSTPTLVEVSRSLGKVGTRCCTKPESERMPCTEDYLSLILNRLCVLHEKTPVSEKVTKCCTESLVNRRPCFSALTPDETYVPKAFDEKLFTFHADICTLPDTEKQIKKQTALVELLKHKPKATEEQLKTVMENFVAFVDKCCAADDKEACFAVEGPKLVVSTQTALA
SMILES,composite z-score (Albumin (Bos taurus)),composite Z-score [1],composite z-score [2],composite z-score [3],composite z-score [4],composite z-score [5],composite z-score [6],composite z-score (Sam68 (KHDRBS1)),composite z-score [7],composite z-score [8]
COc1ccc([C@H]2OC[C@@H]3C[C@H](Cc4ccccc4)C(=O)N32)cc1,-0.0141,-0.397 (inactive),0.03,-0.101,-0.0065,0.0949,-0.0729,0.0535,0.0962,0.512
C=C[C@H]1C(C(=O)OCC)=CC[C@@H](c2ccccc2)N1S(=O)(=O)c1ccc(C)cc1,0.644,-0.176 (inactive),0.382,-0.0345,0.627,1.67,0.516,1.1,0.218,0.789
CCOC(=O)C[C@H]1[C@H](OC(=O)c2ccc(C(=O)c3ccccc3)cc2)[C@@H](NC(=O)c2ccc(-c3ccccc3)cc2)c2cc(OCCCO)ccc2N1C(=O)Cc1ccc(OC)cc1,0.519,-0.153 (inactive),0.16,0.121,0.177,0.93,0.0285,0.512,-0.0479,0.458
COC(=O)[C@@]1(Cc2ccc(OC)cc2)[C@H]2c3cc(C(=O)N(C)C)n(Cc4ccc(OC(F)(F)F)cc4)c3C[C@H]2CN1C(=O)c1ccccc1,0.953,0.255 (inactive),0.11,0.141,0.822,1.74,-0.0771,-0.264,-0.899,-0.467
CCCC[C@@H](O)C1=C(COC)C[C@H]2C(=O)N(Cc3ccccc3)C(=O)[C@H]2[C@H]1CO,0.232,-0.306 (inactive),-0.214,-0.0668,0.0793,0.368,0.263,0.651,0.293,0.455
O=c1cccc(-c2ccc([N+](=O)[O-])cc2)o1,-0.293,0.46 (inactive),0.0692,-0.154,0.365,0.403,0.633,0.795,0.075,-0.549
Cc1ccc(C(C)CC(O)C2C=CC3C(=O)N(c4ccccc4)C(=O)C3N2Nc2ccccc2)o1 (stereo not given),0.804,-0.474 (inactive),0.257,-0.0303,0.382,1.55,0.412,1.29,-0.19,1.09
COc1cc(NN2C(C(O)c3cc(OC)c(OC)c(OC)c3)C=CC3C(=O)N(C)C(=O)C32)cc(OC)c1OC (stereo not given),1.03,0.328 (inactive),0.499,-0.0028,0.67,2.77,0.0495,1.23,0.0976,0.894
CCCC[C@@H](O)C1=C(COC)C[C@H]2C(=O)N(C)C(=O)[C@H]2[C@H]1CO,0.277,0.0275 (inactive),-0.139,-0.217,0.183,-0.419,0.0048,-0.0046,0.831,0.256
COc1cc2c(cc1O)C=[N+](Cc1sc3ccccc3c1Cl)CC2,0.606,0.0375 (inactive),-0.0546,-0.0658,0.742,0.491,0.361,-0.291,0.496,0.968
CC(C)[Si]1(C(C)C)OCc2cc(-c3ccc(-c4ccc(Cl)c(Cl)c4)o3)nc(-c3ccccc3)c21,0.566,0.131 (inactive),-0.235,-0.234,-0.895,-0.77,-0.714,-1.53,-0.541,-0.746
CC(C)C(CO)N1C(=O)[C@@H]2C3C(=O)OCCC/C=C\[C@H]3OC23C=CCN(c2ccc4ccccc4c2)C(=O)[C@@H]13 (stereo not given in full),0.974,0.503 (inactive),-0.0716,-0.156,0.941,-0.201,-0.18,-1.02,-1.28,-0.612
CCOC(=O)C1=CC[C@@H](c2ccccc2)N(S(=O)(=O)c2ccc(C)cc2)[C@H]1c1ccccc1,0.831,-0.563 (inactive),0.107,-0.0806,0.453,0.69,-0.561,0.749,-0.221,1.07
COc1ccc([Si](C)(C)[C@@H]2[C@@H](CC(=O)N3Cc4ccccc4C[C@H]3CO)O[C@]3(C(=O)N(Cc4ccc(N5C(=O)c6cccc7cccc5c67)cc4)c4ccccc43)[C@H]2C)cc1,-0.604,0.535 (inactive),0.171,-0.0728,0.351,1.25,-0.0469,1.31,1.18,0.988
